Results filed as inconclusive are left out. Calls of active or inactive are those of the source. Unless noted, calls come from the whole dose curve; as a rule, active = well fitted curve in either direction with a large enough effect (not every such curve was filed as active); inconclusive = small, poorly fitted or top-dose-only effect, or another doubt; inactive = flat fitted curve, though single readings scatter.
How the values were obtained:
[1] = target: Lysosomal acid glucosylceramidase (Homo sapiens) (UniProt P04062); test: Glucocerebrosidase-p2 (AID 348; in the data active = potency below about 10 µM; note: potency is the fitted concentration of half-maximal effect); details: purified GBA, blue fluorogenic substrate, 40 min
How it was run: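 Compounds titrated from 0.6 nM upwards against 0.2 nM enzyme in pH 5.9 citric acid/KH2PO4, taurocholate, tween-20; blue fluorogenic substrate 80 uM, 40 min room temperature, stopped and read Ex 365/Em 440 for AC50.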

[2] = AP1 Signaling Pathway (AID 357); details: ME-180 AP-1-bla reporter, EGF-induced, beta-lactamase ratio, 5 h; at 7.69 µM (top of the series) unless noted; note: % is set by controls: 0 for no effect and ±100 for the full control effect
How it was run: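 AP-1-bla ME-180 cells with beta-lactamase reporter under AP-1 response element, stimulated with EC50 EGF; compounds titrated, 5 hours at 37 degrees Celsius. CCF4 read at 460/530 nm ratio; positive and negative modulators judged by AC50.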

[3] = target: Cytochrome P450 1A2 (Homo sapiens) (UniProt P05177); test: p450-cyp1a2 (AID 410; calls by dose curve; note: potency is the fitted concentration of half-maximal effect;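 for activity change, negative = inhibition: -100% = full effect of reference inhibitor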); details: recombinant CYP1A2, luciferin-ME demethylation, luminescence; series mostly up to 57 µM
How it was run: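 Human CYP1A2 (20nM) demethylated Luciferin-ME at its Km (100uM) in 100mM KPO4. After 10 min compound preincubation, NADPH regeneration ran the reaction 60 min at room temperature. Luciferin was read by luminescence, normalized to 57 uM furafylline.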

[4] = NFAT Signaling Pathway (AID 444); details: Jurkat NFAT-bla M1, carbachol, beta-lactamase ratio, 5 h; at 7.69 µM (top of the series) unless noted;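 note: carbachol stimulus at about its EC50 of 1 µM final; % is set by controls: 0 for no effect and ±100 for the full control effect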
How it was run: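 Read-out: CCF4 FRET ratio (460 nm/530 nm) after 1 h RT dye loading, used for %activity and AC50 from titration series. Cells: Jurkat NFAT-β-lactamase/M1 line, treated with compound plus 1 uM carbachol for 5 h, 37 °C.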

[5] = Stat Signaling Pathway (AID 446); details: ME-180 SIE beta-lactamase reporter, IL-6 stimulated, 5 h; at 7.69 µM (top of the series) unless noted;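 note: ME-180 cervical cancer cells given 40 pM IL-6 alongside compound; SIE-controlled beta-lactamase reporter measured as 460/530 nm FRET emission ratio; % is set by controls: 0 for no effect and ±100 for the full control effect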
How it was run: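 Reporter line: ME-180 cervical carcinoma, SIE-beta-lactamase. Treatment: compound with 40 pM IL-6, 5 hrs, 37 C, in low-serum OPTI-MEM with 10 mM HEPES pH 7.3. Detection: 460/530 nm fluorescence.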

[6] = target: Glucocorticoid receptor (Homo sapiens) (UniProt P04150); test: GR-EFC Redistribution (AID 451; calls by dose curve; note: potency is the fitted concentration of half-maximal effect); details: CHO-K1 GR-EFC translocation, beta-gal luminescence, 2 h
How it was run: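 Translocation of GR-ED fusion to nuclear EA restores b-gal, read by luminescence after 1 h room-temperature detection. Engineered CHO-K1 biosensor cells, 1,000/well, exposed 2 h at 37 C to titrations up to 46 uM final.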

[7] = target: Mitogen-activated protein kinase 10 (Mus musculus) (UniProt Q61831); test: JNK3 AlphaScreen Assay (AID 530); details: JNK3 lysate, c-Jun phosphorylation; series mostly up to 57.1 µM;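 note: kinase came from lysate of stimulated human HepG2 cells; signal reports phosphorylation of biotinylated GST-cJun 1-79 at Ser73 with 10 µM ATP; % is set by controls: 0 for no effect and ±100 for the full control effect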
How it was run: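 Room-temperature AlphaScreen kinase assay; pre-activated HepG2 lysate as JNK3 source, biotin-GST-cJun(1-79) substrate, 10 uM ATP, compound 15 min preincubation.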

[8] = target: 3',5'-cyclic-AMP phosphodiesterase 4B (Homo sapiens) (UniProt Q07343); test: qHTS Assay for Inhibitors of PDE-IV (AID 607; active = well fitted activation curve with a large enough effect in the main read-out, with a control signal flat, not every such curve was filed as active; note: % of control where 0% means no effect); details: HEK293 ACTOne CNG channel cells, membrane potential fluorescence; series mostly up to 22.9 µM
How it was run: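 Cell-based read-out of cAMP via a modified cyclic nucleotide-gated channel and membrane potential dye (535/590 nm) in HEK293 cells expressing PDE4 endogenously. Compounds tested up to 22.9 uM final; 100 uM RO 20-1724 reference.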

[9] = target: Cytochrome P450 3A4 (Homo sapiens) (UniProt P08684); test: qHTS Assay for Activators of Cytochrome P450 3A4 (AID 885; active = well fitted curve in the direction sought with a large enough effect; an effect the other way counts as inactive or inconclusive; note: nearly all actives have a fitted effect of over 65% in size; note: potency is the fitted concentration of half-maximal effect); details: recombinant CYP3A4, Luciferin-PPXE luminescence, 60 min; series mostly up to 57.1 µM
How it was run: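 Signal was normalized against complete inhibition by 57 uM ketoconazole. The reaction used 20nM CYP3A4 with 25uM Luciferin-PPXE, 10-min compound preincubation and a 60-min NADPH-supported step at RT.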

[10] = Primary qHTS for small molecule stabilizers of the endoplasmic reticulum resident proteome: Secreted ER Calcium Modulated Protein (SERCaMP) assay (AID 1508630; active = well fitted curve in the direction sought with a large enough effect; an effect the other way counts as inactive or inconclusive; note: % is set by controls: 0 for no effect and ±100 for the full control effect); details: SH-SY5Y GLuc-SERCaMP (Gaussia luciferase released on ER calcium loss) secretion, thapsigargin, luminescence; series mostly up to 38.4 µM
How it was run: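 GLuc-SERCaMP-expressing SH-SY5Y cells, pretreated 16 h with compound, are challenged with thapsigargin to empty ER calcium stores; after 4 h, coelenterazine is added directly to the medium and luminescence is imaged.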

[11] = target: Cytochrome P450 3A4 (Homo sapiens) (UniProt P08684); test: qHTS Assay for Inhibitors and Substrates of Cytochrome P450 3A4 (AID 884; active = well fitted curve in the direction sought with a large enough effect; an effect the other way counts as inactive or inconclusive; note: nearly all actives have a fitted effect of over 50% in size; note: potency is the fitted concentration of half-maximal effect); details: recombinant CYP3A4, Luciferin-PPXE luminescence; series mostly up to 57.1 µM
How it was run: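 20 nM human CYP3A4 with 25 uM Luciferin-PPXE (at KM) in 200 mM KPO4, preincubated 10 min with compound; NADPH regeneration started a 60 min RT reaction. Luciferin detected by luminescence, normalized to 57 uM ketoconazole as full inhibition.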

[12] = qHTS Assay for Identification of Small Molecule Agonists for Hypoxia Response Element Signaling Pathway (AID 914; active = well fitted activation curve with a large enough effect in the signal ratio, with a control signal flat, not every such curve was filed as active; the % refers to the signal ratio; note: % of control where 0% means no effect); details: ME-180 (cervical carcinoma) HRE-bla reporter, beta-lactamase ratio, CoCl2, 17 h; activation: hits give high values
How it was run: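 Read-out: CCF4 FRET ratio of 460nm to 530nm emission (excitation 405nm) after 2.5 hours at room temperature, taken from HRE-bla ME-180 cells that had been exposed to compound and EC50 CoCl2 for 17 hours.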

[13] = target: Cytochrome P450 2D6 (Homo sapiens) (UniProt P10635); test: qHTS Assay for Inhibitors and Substrates of Cytochrome P450 2D6 (AID 891; active = well fitted curve in the direction sought with a large enough effect; an effect the other way counts as inactive or inconclusive; note: potency is the fitted concentration of half-maximal effect; nearly all actives have a fitted effect of over 60% in size); details: recombinant CYP2D6, luciferin-ME EGE luminescence; series mostly up to 57.1 µM
How it was run: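 Human CYP2D6 (5 nM) with 30 uM Luciferin-ME EGE (at Km) in 100 mM KPO4, compound preincubated 10 min, then NADPH regeneration system for 60 min at room temperature. Luciferin read by luminescence; normalized to 1.43 uM quinidine.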

Sequence of Cytochrome P450 1A2 (Homo sapiens) (P05177 whole entry, looked up): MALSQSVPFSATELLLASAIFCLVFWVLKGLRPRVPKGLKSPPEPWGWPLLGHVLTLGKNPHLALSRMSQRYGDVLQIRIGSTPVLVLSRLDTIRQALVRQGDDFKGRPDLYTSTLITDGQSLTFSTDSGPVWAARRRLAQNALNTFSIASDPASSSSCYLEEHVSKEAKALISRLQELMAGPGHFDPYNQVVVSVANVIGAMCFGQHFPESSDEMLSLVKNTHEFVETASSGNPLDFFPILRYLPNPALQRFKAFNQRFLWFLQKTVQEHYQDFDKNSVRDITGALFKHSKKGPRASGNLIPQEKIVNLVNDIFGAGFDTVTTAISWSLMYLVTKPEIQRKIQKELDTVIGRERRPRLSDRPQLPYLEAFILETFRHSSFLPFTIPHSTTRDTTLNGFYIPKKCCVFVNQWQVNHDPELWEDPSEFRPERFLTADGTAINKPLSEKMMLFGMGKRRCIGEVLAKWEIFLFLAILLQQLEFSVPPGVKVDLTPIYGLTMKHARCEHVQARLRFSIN
Sequence of Lysosomal acid glucosylceramidase (Homo sapiens) (P04062 whole entry, looked up): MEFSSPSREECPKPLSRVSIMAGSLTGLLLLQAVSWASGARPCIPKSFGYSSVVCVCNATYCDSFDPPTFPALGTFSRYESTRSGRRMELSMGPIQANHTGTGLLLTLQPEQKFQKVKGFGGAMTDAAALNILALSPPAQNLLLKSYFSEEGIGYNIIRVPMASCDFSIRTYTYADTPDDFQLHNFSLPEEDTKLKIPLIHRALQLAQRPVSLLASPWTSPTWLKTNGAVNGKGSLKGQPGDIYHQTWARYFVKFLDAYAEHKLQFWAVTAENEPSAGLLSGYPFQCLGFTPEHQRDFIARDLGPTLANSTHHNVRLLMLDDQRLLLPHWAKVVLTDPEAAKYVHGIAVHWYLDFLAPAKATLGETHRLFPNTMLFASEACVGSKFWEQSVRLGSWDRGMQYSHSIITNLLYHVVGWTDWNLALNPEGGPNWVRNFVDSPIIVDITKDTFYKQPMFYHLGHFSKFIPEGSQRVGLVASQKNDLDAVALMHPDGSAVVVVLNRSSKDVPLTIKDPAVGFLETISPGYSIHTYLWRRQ
Sequence of Cytochrome P450 3A4 (Homo sapiens) (P08684 whole entry, looked up): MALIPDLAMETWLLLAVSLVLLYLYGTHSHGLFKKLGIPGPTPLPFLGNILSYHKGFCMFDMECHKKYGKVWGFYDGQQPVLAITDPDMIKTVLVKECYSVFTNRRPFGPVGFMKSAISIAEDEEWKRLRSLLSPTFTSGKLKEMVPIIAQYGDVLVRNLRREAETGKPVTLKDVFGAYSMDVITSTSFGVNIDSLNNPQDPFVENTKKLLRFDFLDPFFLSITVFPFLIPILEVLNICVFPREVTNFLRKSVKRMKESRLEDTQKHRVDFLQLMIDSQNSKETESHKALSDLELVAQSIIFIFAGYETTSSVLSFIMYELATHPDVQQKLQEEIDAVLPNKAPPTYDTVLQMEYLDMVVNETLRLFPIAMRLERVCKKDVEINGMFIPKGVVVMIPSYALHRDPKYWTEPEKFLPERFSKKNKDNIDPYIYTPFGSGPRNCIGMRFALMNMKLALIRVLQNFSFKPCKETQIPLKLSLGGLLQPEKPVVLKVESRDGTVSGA
Sequence of Glucocorticoid receptor (Homo sapiens) (P04150 whole entry, looked up, the tested form may be a part): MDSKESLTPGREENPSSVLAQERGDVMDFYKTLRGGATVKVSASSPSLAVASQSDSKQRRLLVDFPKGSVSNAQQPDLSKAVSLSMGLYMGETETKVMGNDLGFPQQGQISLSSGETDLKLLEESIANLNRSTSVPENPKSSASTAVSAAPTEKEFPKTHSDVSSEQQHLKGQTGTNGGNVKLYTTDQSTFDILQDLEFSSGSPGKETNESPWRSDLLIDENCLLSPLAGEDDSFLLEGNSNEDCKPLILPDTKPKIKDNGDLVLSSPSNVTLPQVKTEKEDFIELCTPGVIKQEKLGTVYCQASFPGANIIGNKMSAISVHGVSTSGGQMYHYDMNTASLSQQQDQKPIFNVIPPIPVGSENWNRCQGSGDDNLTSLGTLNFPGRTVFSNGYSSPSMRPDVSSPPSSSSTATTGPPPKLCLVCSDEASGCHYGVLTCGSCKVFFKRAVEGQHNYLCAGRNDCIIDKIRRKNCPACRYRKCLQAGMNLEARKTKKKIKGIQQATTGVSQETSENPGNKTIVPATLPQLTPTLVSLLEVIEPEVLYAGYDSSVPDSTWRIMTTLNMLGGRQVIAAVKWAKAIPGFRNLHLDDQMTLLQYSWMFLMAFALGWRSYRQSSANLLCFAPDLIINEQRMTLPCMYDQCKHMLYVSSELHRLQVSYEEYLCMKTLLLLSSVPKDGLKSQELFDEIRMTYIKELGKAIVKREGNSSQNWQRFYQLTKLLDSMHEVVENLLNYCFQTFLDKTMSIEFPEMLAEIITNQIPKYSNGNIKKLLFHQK
Sequence of 3',5'-cyclic-AMP phosphodiesterase 4B (Homo sapiens) (Q07343 whole entry, looked up): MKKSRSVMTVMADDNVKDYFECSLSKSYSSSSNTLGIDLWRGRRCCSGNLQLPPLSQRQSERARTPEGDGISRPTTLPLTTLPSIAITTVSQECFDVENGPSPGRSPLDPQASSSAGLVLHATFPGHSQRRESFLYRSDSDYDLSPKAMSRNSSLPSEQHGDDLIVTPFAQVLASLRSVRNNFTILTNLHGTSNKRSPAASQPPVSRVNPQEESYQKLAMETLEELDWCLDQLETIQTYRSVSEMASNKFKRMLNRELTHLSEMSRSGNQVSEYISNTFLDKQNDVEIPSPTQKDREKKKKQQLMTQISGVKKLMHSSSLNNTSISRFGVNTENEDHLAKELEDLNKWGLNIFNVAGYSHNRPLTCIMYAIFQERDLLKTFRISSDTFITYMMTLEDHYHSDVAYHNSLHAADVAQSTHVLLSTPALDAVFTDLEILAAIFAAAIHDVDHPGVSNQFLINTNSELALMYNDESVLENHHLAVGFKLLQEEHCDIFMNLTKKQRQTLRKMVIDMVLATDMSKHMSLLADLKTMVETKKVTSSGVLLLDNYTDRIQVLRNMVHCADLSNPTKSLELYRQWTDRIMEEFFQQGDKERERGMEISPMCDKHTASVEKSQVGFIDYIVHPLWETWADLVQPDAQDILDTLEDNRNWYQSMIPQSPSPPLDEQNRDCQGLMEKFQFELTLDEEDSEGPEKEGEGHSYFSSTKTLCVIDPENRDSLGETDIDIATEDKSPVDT
Sequence of Cytochrome P450 2D6 (Homo sapiens) (P10635 whole entry, looked up): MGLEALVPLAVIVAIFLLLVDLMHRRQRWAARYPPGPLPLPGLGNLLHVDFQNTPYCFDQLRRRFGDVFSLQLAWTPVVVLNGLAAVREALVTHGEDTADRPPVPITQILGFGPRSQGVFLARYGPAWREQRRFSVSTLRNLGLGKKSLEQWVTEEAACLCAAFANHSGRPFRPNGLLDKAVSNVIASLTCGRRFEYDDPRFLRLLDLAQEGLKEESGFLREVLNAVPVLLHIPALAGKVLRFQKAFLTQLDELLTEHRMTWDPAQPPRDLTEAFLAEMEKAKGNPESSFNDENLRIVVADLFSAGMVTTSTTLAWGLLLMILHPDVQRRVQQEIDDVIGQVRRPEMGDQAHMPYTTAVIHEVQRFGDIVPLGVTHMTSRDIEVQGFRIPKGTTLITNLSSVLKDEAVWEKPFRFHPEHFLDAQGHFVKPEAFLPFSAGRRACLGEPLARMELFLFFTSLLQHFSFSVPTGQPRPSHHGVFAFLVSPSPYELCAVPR

COc1ccc(NC(=O)N2CC3(CCN(S(=O)(=O)c4ccccc4)CC3)C2)cc1
inactive: Potency [1] > 11.4 µM | activity change, negative = inhibition [2] -1.69% | Potency [3] | activity change, negative = inhibition [4] 10.6% | activity, negative = inhibition [5] -2.28% | Potency [6] > 46 µM | Potency [7] | Potency [8] | Potency [9] | outcome [10]

COc1ccc(NC(=O)N2CCCC3(CCN(C(=O)c4ccco4)CC3)C2)cc1
inactive: Potency [1] > 11.4 µM | activity change, negative = inhibition [2] -17.6% | Potency [3] | activity change, negative = inhibition [4] 7.9% | activity, negative = inhibition [5] -11.8% | Potency [6] > 46 µM | Potency [7] | Potency [8] | Potency [9] | outcome [10]

O=C(Oc1ccccc1)N1CCC2(CC1)CN(c1ncccn1)C2
inactive: Potency [1] > 11.4 µM | activity change, negative = inhibition [2] -11.2% | activity change, negative = inhibition [4] -7.82% | activity, negative = inhibition [5] -0.184% | Potency [6] > 46 µM | Potency [7] | Potency [8] | Potency [11] | outcome [10]
active: Potency [3] 25.1 µM | Potency [9] 15.8 µM

CS(=O)(=O)N1CCC2(CC1)CN(c1ncccn1)C2
inactive: Potency [1] > 11.4 µM | activity change, negative = inhibition [2] -16% | Potency [3] | activity change, negative = inhibition [4] -5.62% | activity, negative = inhibition [5] 6.56% | Potency [6] > 46 µM | Potency [7] | Potency [8] | Potency [9] | outcome [10]

O=S(=O)(c1ccccc1)N1CCC[C@@]2(CCN(c3cccc(-c4ccccc4)c3)C2)C1
active: Potency [3] 15.8 µM
inactive: Potency [1] > 11.4 µM | activity change, negative = inhibition [2] -23.9% | activity change, negative = inhibition [4] -13.7% | activity, negative = inhibition [5] -8.6% | Potency [6] > 46 µM | Potency [7] | Potency [8] | Potency [9] | outcome [10]

O=C(c1cccc(F)c1)N1CCC2(CC1)CCN(c1ncccn1)CC2
inactive: Potency [1] > 11.4 µM | activity change, negative = inhibition [2] -6.18% | activity change, negative = inhibition [4] 2.49% | activity, negative = inhibition [5] -11.5% | Potency [6] > 46 µM | Potency [7] | Potency [8] | Potency [11] | outcome [10]
active: Potency [3] 10 µM | Potency [9] 7.94 µM

COC(=O)N1CCC[C@@]2(CCN(c3ncccn3)C2)C1
inactive: Potency [1] > 11.4 µM | activity change, negative = inhibition [2] 2.3% | Potency [3] | activity change, negative = inhibition [4] 11.8% | activity, negative = inhibition [5] 8.51% | Potency [6] > 46 µM | Potency [7] | Potency [8] | activation [12] 23.3% | outcome [10]

O=C(c1cnccn1)N1CCC2(CC1)CCN(c1ncccn1)CC2
active: Potency [9] 7.94 µM
inactive: Potency [1] > 11.4 µM | activity change, negative = inhibition [2] -5.54% | Potency [3] | activity change, negative = inhibition [4] 6.93% | activity, negative = inhibition [5] -9.82% | Potency [6] > 46 µM | Potency [7] | Potency [8] | Potency [11] | outcome [10]

Cn1cccc1C(=O)N1CCC2(CC1)CCN(c1ncccn1)CC2
inactive: Potency [1] > 11.4 µM | activity change, negative = inhibition [2] 0.908% | Potency [3] | activity change, negative = inhibition [4] 5.08% | activity, negative = inhibition [5] -4.72% | Potency [6] > 46 µM | Potency [7] | Potency [8] | Potency [11] | outcome [10]

COc1ccc(NC(=O)N2CCCC3(CCN(C(=O)c4cccn4C)CC3)C2)cc1
active: Potency [3] 25.1 µM
inactive: Potency [1] > 11.4 µM | activity change, negative = inhibition [2] -2.59% | activity change, negative = inhibition [4] -20.9% | activity, negative = inhibition [5] -3.06% | Potency [6] > 46 µM | Potency [7] | Potency [8] | Potency [9] | outcome [10]

CS(=O)(=O)N1CCC2(CCCN(C(=O)Nc3cccc(F)c3)C2)CC1
inactive: Potency [1] > 11.4 µM | activity change, negative = inhibition [2] 3.4% | Potency [3] | activity change, negative = inhibition [4] 10.8% | activity, negative = inhibition [5] -4.84% | Potency [6] > 46 µM | Potency [7] | Potency [8] | Potency [9] | outcome [10]

CC(C)NC(=O)N1CCCC2(CCN(C(=O)c3ccco3)CC2)C1
inactive: Potency [1] > 11.4 µM | activity change, negative = inhibition [2] 4.82% | Potency [3] | activity change, negative = inhibition [4] -9.54% | activity, negative = inhibition [5] -11.2% | Potency [6] > 46 µM | Potency [7] | Potency [8] | Potency [9] | outcome [10]
active: Potency [13] 2.51 µM

Cc1noc(C)c1C(=O)N1CCC[C@@]2(CCN(Cc3nccs3)C2)C1
inactive: Potency [1] > 11.4 µM | activity change, negative = inhibition [2] -0.7% | Potency [3] | activity change, negative = inhibition [4] 9.88% | activity, negative = inhibition [5] -7.79% | Potency [6] > 46 µM | Potency [7] | Potency [8] | Potency [9] | outcome [10]

O=C(c1ccncc1)N1CCC[C@@]2(CCN(c3ccccc3)C2)C1
active: Potency [11] 3.16 µM
inactive: Potency [1] > 11.4 µM | activity change, negative = inhibition [2] -9.5% | Potency [3] | activity change, negative = inhibition [4] -16.6% | activity, negative = inhibition [5] 3.29% | Potency [6] > 46 µM | Potency [7] | Potency [8] | Potency [9] | outcome [10]
